Screening results deposited in PubChem BioAssay by several laboratories.
DAX1 inh-1 – inhibitors of DAX1 repression of SF-1 activated StAR promoter; AID 652010; HEK293T StAR-luciferase reporter, SF-1/DAX-1 repression relief; hit rate 1.1% among 370,000; inhibition, % at 6.8 µM;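 active = inhibition above the mean over all tested compounds plus 3 SD, cut at about 3.6% in these data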;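 note: 0% = DAX-1 cells with DMSO and 100% = cells lacking DAX-1 with DMSO; higher inhibition means more luminescence from relief of DAX-1 repression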
hgDAF-12 ag – activates the H. glycines DAF-12 receptor ligand-binding domain; activation, % at 6.8 µM; hit rate 1.8% among 370,000; HEK293 GAL4-hgDAF12 UAS-luciferase reporter, agonist luminescence; normalized to butyrate control;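 active = activation above a cutoff set at the mean of all screened compounds plus 3 SD, cut at about 10% in these data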;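 note: 0% = DMSO wells and 100% = sodium butyrate wells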
hcDAF12 agonist – H. contortus DAF-12 activation, primary screen; HEK293 hcDAF-12 lit1-tk-luc reporter, luminescence; 0% DMSO, 100% Δ7-dafachronic acid; activation, % at 6.8 µM; hit rate 1.4% among 370,000; AID 652067;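 active = activation above the mean of all tested compounds plus 3 SD, cut at about 5.5% in these data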;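 note: 100% = response to 3 µM Δ7-dafachronic acid high control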
DAX1 inh-2 – NR0B1 (DAX1) inhibition. HEK293 Gal4-DAX1 luciferase reporter, luminescence. inhibition, % at 6.75 µM. hit rate 0.99% among 340,000. AID 504766;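 active = inhibition above the mean over all tested compounds plus 3 SD, cut at about 4.2% in these data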;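 note: 0% = DAX1-transfected cells with DMSO and 100% = empty-vector control cells with DMSO; inhibition shows as a rise in luminescence from relieved DAX1 repression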
NR1D1 modulator – modulates human Rev-erb alpha binding to DNA. AID 1259318. Rev-erbα–FITC-DNA binding, fluorescence polarization, 90 min. P20393. activity, % at 10 µM. hit rate 0.79% among 370,000;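 active = activity above about 14%, limit read from the data; passing the limit was not always enough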;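 note: 0% = DMSO wells with 35 nM protein and 100% = DMSO wells with 750 nM protein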
ssDAF12 agonist – S. stercoralis DAF-12 activation, primary screen; HEK293 ssDAF-12/GRIP1 lit1-tk-luc reporter, luminescence; % of 3 µM dafachronic acid response; activation, % at 6.8 µM; hit rate 1% among 370,000; AID 652126;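 active = activation above the mean over all tested compounds plus 3 SD, cut at about 0.9% in these data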;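 note: 0% = DMSO-only wells and 100% = 3 µM delta7-dafachronic acid wells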
DAX1 inh confirm – confirmation of human DAX1 (NR0B1) inhibitors; shares compounds with DAX1 inh-1; HEK293T StAR-promoter luciferase reporter, SF-1/DAX-1 repression; inhibition, % at 6.8 µM; hit rate 87% among 2,400; AID 652134;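 active = inhibition above the average of every tested compound plus 3 SD, cut at about 3.8% in these data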;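 note: 0% = DAX-1 cells with DMSO and 100% = no DAX-1 control cells with DMSO; active compounds raise luminescence by relieving repression of the StAR reporter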
Target sequence (P51843 whole entry, looked up): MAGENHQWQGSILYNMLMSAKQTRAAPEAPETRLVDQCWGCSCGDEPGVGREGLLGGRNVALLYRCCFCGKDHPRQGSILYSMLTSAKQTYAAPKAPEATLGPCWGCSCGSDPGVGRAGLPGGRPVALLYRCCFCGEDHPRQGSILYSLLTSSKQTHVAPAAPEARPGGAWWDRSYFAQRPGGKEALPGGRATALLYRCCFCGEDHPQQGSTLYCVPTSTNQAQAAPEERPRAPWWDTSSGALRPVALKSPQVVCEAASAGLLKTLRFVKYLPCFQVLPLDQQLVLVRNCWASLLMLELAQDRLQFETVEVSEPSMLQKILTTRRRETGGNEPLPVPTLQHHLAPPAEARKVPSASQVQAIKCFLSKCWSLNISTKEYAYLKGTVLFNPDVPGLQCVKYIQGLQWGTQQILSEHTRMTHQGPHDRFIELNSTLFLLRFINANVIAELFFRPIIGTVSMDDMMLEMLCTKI
SF1 AF2mut Luc – nonselective inhibitor or artifact in SF-1 mutant DAX1 counter-screen; shares compounds with DAX1 inh-1; HEK293 StAR-luciferase, SF-1 AF2 mutant, luminescence; inhibition, % at 6.8 µM; hit rate 78% among 2,400; AID 652136;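 active = inhibition above the mean of all tested compounds plus 3 SD, cut at about 3% in these data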;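 note: 0% = DAX-1 transfected cells with DMSO and 100% = cells without DAX-1 with DMSO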
* = called active by the depositor. Hits are enriched below; roughly 4.8% of the tested compounds scored in any of these assays.

`COC1=C[C@H](C(=O)NCc2ccc(Br)cc2)C(C)C(c2ccccc2)CC1=O` (stereo not given in full) gave DAX1 inh-1 0, hgDAF-12 ag -2, hcDAF12 agonist 1, NR1D1 modulator 12 and ssDAF12 agonist -1.
For Clc1ccc2nc(CSc3nnc4ccccn34)cn2c1 the results were DAX1 inh-1 5.1*, hgDAF-12 ag 9, hcDAF12 agonist 5.6*, DAX1 inh-2 3, NR1D1 modulator 1, ssDAF12 agonist 0, DAX1 inh confirm 14* and SF1 AF2mut Luc 8.8*.
Screening COCCNc1c2c(nc3ccccc13)CCC2 returned DAX1 inh-1 0, hgDAF-12 ag 0, hcDAF12 agonist -3, DAX1 inh-2 -1, NR1D1 modulator -3 and ssDAF12 agonist -1.
CN(C(=O)c1cccc(NC(=O)Cc2ccc(NC(=O)C3CCN(C(=O)C4CC4)CC3)cc2)c1)C1CCC1 was read as DAX1 inh-1 5.0*, hgDAF-12 ag 0, hcDAF12 agonist 1, DAX1 inh-2 -2, NR1D1 modulator 1, ssDAF12 agonist 0, DAX1 inh confirm 2 and SF1 AF2mut Luc 2.
Screening O=C(Nc1ccc(S(=O)(=O)N2CCCCCC2)cc1)c1[nH]ncc1[N+](=O)[O-] returned DAX1 inh-1 7.0*, hgDAF-12 ag 5, hcDAF12 agonist 0, DAX1 inh-2 1, NR1D1 modulator -2, ssDAF12 agonist 0, DAX1 inh confirm 3 and SF1 AF2mut Luc 2.
`CCN(CC)C(=O)CC[C@@H]1CC[C@]2(CCCN(C(=O)c3ccno3)C2)O1` gave DAX1 inh-1 0, hgDAF-12 ag -2, hcDAF12 agonist -1, NR1D1 modulator -1 and ssDAF12 agonist -1.
Screening CC(=O)Nc1ccc2nc(NC(=O)C(Cl)(Cl)Cl)sc2c1 returned DAX1 inh-1 1, hgDAF-12 ag 2, hcDAF12 agonist 1, DAX1 inh-2 4, NR1D1 modulator 1 and ssDAF12 agonist -1.
Screening CC(=O)Nc1ccccc1C(=O)C(=O)Nc1ccc(C)c(F)c1 returned DAX1 inh-1 2, hgDAF-12 ag 7, hcDAF12 agonist 4, DAX1 inh-2 1, NR1D1 modulator -3 and ssDAF12 agonist -1.
Screening Cc1cccc(NC(=O)NC2CCCCCCC2)c1 returned DAX1 inh-1 5.7*, hgDAF-12 ag 8, hcDAF12 agonist 1, DAX1 inh-2 1, NR1D1 modulator -2, ssDAF12 agonist 0, DAX1 inh confirm 4.9* and SF1 AF2mut Luc 3.6*.
CN(C)c1ccc(S(=O)(=O)N2CCCCC2)cc1NC(=O)C1CSC2(C)CCC(=O)N12 (stereo not given) was read as DAX1 inh-1 0, hgDAF-12 ag 1, hcDAF12 agonist 0, DAX1 inh-2 0, NR1D1 modulator 3 and ssDAF12 agonist -1.
Screening O=C(OCc1cn(Cc2cccc(F)c2)nn1)N1CCCCC1 returned DAX1 inh-1 0, hgDAF-12 ag -2, hcDAF12 agonist -2, NR1D1 modulator 4 and ssDAF12 agonist -1.
O=C(O)c1ccc(N/N=C/c2ccc(-c3ccc(Br)cc3)o2)cc1 was read as DAX1 inh-1 1, hgDAF-12 ag 5, hcDAF12 agonist 1, DAX1 inh-2 1, NR1D1 modulator -4 and ssDAF12 agonist -1.
For Cc1cnc(C(=O)N(c2ccccc2)C(c2ccccc2)c2nc3ccccc3[nH]2)cn1 (stereo not given) the results were DAX1 inh-1 6.0*, hgDAF-12 ag 9, hcDAF12 agonist 3, NR1D1 modulator -7, ssDAF12 agonist 0, DAX1 inh confirm 5.0* and SF1 AF2mut Luc 3.7*.
`COc1ccc([C@@H]2CC=C(C(=O)O)[C@H](c3ccc(C)cc3)N2S(=O)(=O)c2ccc(C)cc2)cc1OC` gave DAX1 inh-1 1, hgDAF-12 ag -1, hcDAF12 agonist -1, DAX1 inh-2 0, NR1D1 modulator -3 and ssDAF12 agonist -1.
COC(=O)C1CN(Cc2ccc(OC)cc2)CCS(=O)(=O)N1Cc1cn(CCOC(C)=O)nn1 (stereo not given) was read as DAX1 inh-1 0, hgDAF-12 ag -4, hcDAF12 agonist 1, NR1D1 modulator -5 and ssDAF12 agonist -1.
`O=C(NNS(=O)(=O)c1ccc(Cl)cc1)c1cc(-c2ccccc2)nc2ccccc12` gave DAX1 inh-1 0, hgDAF-12 ag -2, hcDAF12 agonist 1, DAX1 inh-2 0, NR1D1 modulator -1 and ssDAF12 agonist -1.
COC(=O)CN1CCN(C(=O)c2csc(-c3ccccc3)n2)CC1 was read as DAX1 inh-1 0, hgDAF-12 ag 1, hcDAF12 agonist -1, NR1D1 modulator -1 and ssDAF12 agonist -1.
`Cc1cccc2c1-c1sc(C(=O)N3CCCCC3)cc1CO2` gave DAX1 inh-1 5.3*, hgDAF-12 ag 7, hcDAF12 agonist 3, DAX1 inh-2 3, NR1D1 modulator -1, ssDAF12 agonist 0, DAX1 inh confirm 9.6* and SF1 AF2mut Luc 5.7*.
Screening COC(=O)[C@]12C[C@H](CC(=O)NCc3ccc(C)o3)C(=O)N(Cc3ccccc3)C1=C[C@H](C(C)C)O[C@@H]2C1CC1 returned DAX1 inh-1 0, hgDAF-12 ag -1, hcDAF12 agonist 1, NR1D1 modulator 1 and ssDAF12 agonist -1.
For COc1ccc(C(=O)COC(=O)c2cccc(-n3cnnn3)c2)c(OC)c1 the results were DAX1 inh-1 4.6*, hgDAF-12 ag 10, hcDAF12 agonist 4, DAX1 inh-2 0, NR1D1 modulator 7, ssDAF12 agonist -1, DAX1 inh confirm 7.8* and SF1 AF2mut Luc 4.4*.
O=C(CSc1nnc(-c2ccccc2F)o1)N1CCNC1=O was read as DAX1 inh-1 7.7*, hgDAF-12 ag 10, hcDAF12 agonist 5, DAX1 inh-2 1, NR1D1 modulator 2, ssDAF12 agonist 0, DAX1 inh confirm 11* and SF1 AF2mut Luc 6.8*.
For O=C(O)/C=C/c1cnc2ccccc2n1 the results were DAX1 inh-1 0, hgDAF-12 ag 2, hcDAF12 agonist 2, DAX1 inh-2 0, NR1D1 modulator -3 and ssDAF12 agonist -1.
For Cc1cccc(-c2cccc3c4c([nH]c23)[C@@H]2C[C@H](N(C)C(=O)c3ccco3)[C@H]([C@H](C)O)CN2CC4)c1 the results were DAX1 inh-1 0, hgDAF-12 ag 1, hcDAF12 agonist -1, NR1D1 modulator 0 and ssDAF12 agonist 0.
`CCN(CC)c1ccc(/C=N\NC(=O)c2cccc3cc[nH]c23)cc1` gave DAX1 inh-1 -1, hgDAF-12 ag 8, hcDAF12 agonist 0, DAX1 inh-2 -1, NR1D1 modulator 6 and ssDAF12 agonist -1.
